Activity calls are given as the source filed them. Rule for the calls: active = hit-call score of the fitted dose curve at least 0.9, where 1 is the maximum; inactive = score below 0.9.

Read-out in assay [1]: Interleukin-1 alpha (IL1a), IL1A (gene 3552)
The experiment in a line: BSK_KF3CT_IL1a: BioMAP Diversity Plus: KF3CT Assay for Interleukin-1 alpha (IL1a) Biomarker Activity (AID 2283070). The note with it: primary human keratinocytes with fibroblasts; actives raise or lower the signal. The gist of the method: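 Primary skin co-culture (keratinocytes, foreskin fibroblasts), 24 h exposure; ELISA for IL-1a; bidirectional curve fit vs DMSO.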

Read-out in assay [2]: TIMP metallopeptidase inhibitor 2 (TIMP2), TIMP2 (gene 7077)
The experiment in a line: BSK_KF3CT_TIMP2: BioMAP Diversity Plus: KF3CT Assay for TIMP metallopeptidase inhibitor 2 (TIMP2) Biomarker Activity (AID 2283071). The conditions noted are these: primary human keratinocytes with fibroblasts; actives raise or lower the signal. The gist of the method:
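TIMP-2 measured by ELISA at 24 h in human keratinocyte/fibroblast primary co-cultures exposed to chemicals. Both increases and decreases were fitted against DMSO. Parallel cultures were stained with SRB for total protein as an overt-cytotoxicity check.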

Read-out in assay [3]: Transforming growth factor beta 1 (TGFb1), TGFB1 (gene 7040)
Put plainly: BSK_KF3CT_TGFb1: BioMAP Diversity Plus: KF3CT Assay for Transforming growth factor beta 1 (TGFb1) Biomarker Activity (AID 2283072). The note with it: primary human keratinocytes with fibroblasts; actives raise or lower the signal. The method, boiled down: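 ELISA quantifies TGF-b1 at 24 h post-dose in a primary human skin co-culture of keratinocytes and fibroblasts, with gain or loss judged against DMSO. Parallel SRB total-protein staining flags overt cytotoxicity.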

Read-out in assay [4]: C-C motif chemokine 2 (Homo sapiens) (UniProt P13500)
Put plainly: BSK_KF3CT_MCP1: BioMAP Diversity Plus: KF3CT Assay for Monocyte Chemoattractant Protein 1 (MCP1/CCL2) Biomarker Activity (AID 2283073). The note with it: primary human keratinocytes with fibroblasts; actives raise or lower the signal. The gist of the method: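 KF3CT skin co-culture (keratinocytes/foreskin fibroblasts), 24 h post-dose; MCP-1 by ELISA; gain/loss of signal fit bidirectionally vs DMSO baseline.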

Read-out in assay [5]: Matrix Metallopeptidase 9 (MMP9), MMP9 (gene 4318)
The experiment in a line: BSK_KF3CT_MMP9: BioMAP Diversity Plus: KF3CT Assay for Matrix Metallopeptidase 9 (MMP9) Biomarker Activity (AID 2283074).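 For AC50: MMP9 protein level quantified by ELISA in the co-culture.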 The note with it: primary human keratinocytes with fibroblasts; actives raise or lower the signal. The gist of the method: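 ELISA read-out of MMP-9 at 24 h post-dosing in a co-culture of human skin keratinocytes and foreskin fibroblasts. Gain or loss of signal was fitted in both directions against DMSO.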

Read-out in the next assay: CD40, CD40 (gene 958)
The experiment in a line: BSK_LPS_CD40: BioMAP Diversity Plus: LPS Assay for CD40 Biomarker Activity (AID 2283076). The note with it: primary human HUVEC with PBMC; actives raise or lower the signal. The method, boiled down: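 ELISA readout of CD40 in HUVEC/PBMC co-culture (BSK_LPS system), 24 h post-dosing; bidirectional curve fit, DMSO baseline; parallel SRB total-protein staining for cytotoxicity.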

Read-out in assay [6]: E-selectin (Homo sapiens) (UniProt P16581)
The experiment in a line: BSK_LPS_Eselectin: BioMAP Diversity Plus: LPS Assay for Eselectin Biomarker Activity (AID 2283077). The conditions noted are these: primary human HUVEC with PBMC; actives raise or lower the signal. The gist of the method: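 ELISA readout of E-selectin, 24 h post-dose, HUVEC + PBMC co-culture (LPS system). Gain or loss of signal vs DMSO baseline, bidirectional fit.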

Read-out in assay [7]: Interleukin-8 (IL8), CXCL8 (gene 3576)
Put plainly: BSK_LPS_IL8: BioMAP Diversity Plus: LPS Assay for Interleukin-8 (IL8) Biomarker Activity (AID 2283078). The conditions noted are these: primary human HUVEC with PBMC; actives raise or lower the signal. The gist of the method: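 HUVEC + PBMC co-culture, LPS-activated; test chemicals dosed, IL-8 read by ELISA at 24 h. Bidirectional curve fit vs DMSO baseline (gain or loss of signal).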

Assay [8] is described as follows: BSK_LPS_SRB: Viability Assessment in the BioMAP Diversity Plus: LPS Assay (AID 2283079).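 Note: total protein by sulforhodamine B absorbance as a cytotoxicity measure; measured one day after compound addition.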 The note with it: primary human HUVEC with PBMC. The gist of the method: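 HUVEC + PBMC co-culture, LPS-stimulated; compound 24 h. 10% TCA fix, 0.1% SRB stain, A560. Bidirectional fit vs DMSO.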

Chain of E-selectin (Homo sapiens) (P16581 whole entry, looked up): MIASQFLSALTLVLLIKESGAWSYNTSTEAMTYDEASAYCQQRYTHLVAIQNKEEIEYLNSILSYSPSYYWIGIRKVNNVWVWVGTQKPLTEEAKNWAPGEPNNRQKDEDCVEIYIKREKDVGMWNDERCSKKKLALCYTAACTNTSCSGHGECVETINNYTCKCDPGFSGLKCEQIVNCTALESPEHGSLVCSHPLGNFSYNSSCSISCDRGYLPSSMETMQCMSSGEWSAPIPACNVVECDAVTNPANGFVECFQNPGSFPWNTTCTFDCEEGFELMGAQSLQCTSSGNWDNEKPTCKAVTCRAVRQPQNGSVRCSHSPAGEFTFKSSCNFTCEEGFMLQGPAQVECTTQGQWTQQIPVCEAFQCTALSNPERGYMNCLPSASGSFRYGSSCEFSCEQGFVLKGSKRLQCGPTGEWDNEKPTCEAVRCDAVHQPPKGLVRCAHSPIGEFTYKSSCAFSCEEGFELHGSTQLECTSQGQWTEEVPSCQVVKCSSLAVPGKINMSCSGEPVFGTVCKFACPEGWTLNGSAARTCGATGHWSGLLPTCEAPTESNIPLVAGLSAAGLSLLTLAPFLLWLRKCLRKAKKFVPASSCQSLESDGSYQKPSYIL

Take `CCOc1nc(F)cc2nc(S(=O)(=O)Nc3c(Cl)cccc3Cl)nn12`: the outcome in assay [1] was “inactive”; in [2], “inactive”; in assay [3] it was “inactive”; in assay [4] it was “inactive”; in assay [5] it was “inactive”; in the assay with CD40, CD40 (gene 958), “inactive”. The outcome in assay [7] and in assay [8] was inactive. For the same molecule, the AC50 in assay [6] was 20 µM (active).

On to `CC(C)C1(C)N=C(c2ncccc2C(=O)O)NC1=O` (stereo not drawn), for which the outcome in assay [1] is “inactive”; in assay [2], “inactive”; in assay [3] it was “inactive”; in assay [4], “inactive”; in assay [5], “inactive”; with CD40, CD40 (gene 958) it was “inactive”. Besides, the outcome in assay [6], in [7] and in assay [8] was inactive.

Regarding `COC(=O)N(C(=O)N1CO[C@@]2(C(=O)OC)Cc3cc(Cl)ccc3C2=N1)c1ccc(OC(F)(F)F)cc1`, the result in [1], in assay [2], in assay [3], in assay [4] and in [6] was inactive. Besides, the AC50 in assay [5] is 3.16 µM (active); in the assay with CD40, CD40 (gene 958) it was 12.4 µM (active); in assay [7], 5.43 µM (active); in assay [8] it was 5.89 µM (active).

Take `CN/C(=N\[N+](=O)[O-])NCc1cnc(Cl)s1`: the outcome in assay [1] is “inactive”; in [2] it was “inactive”; in [3], “inactive”; in assay [4], “inactive”; in assay [5] it was “inactive”; with CD40, CD40 (gene 958), “inactive”. The outcome in assay [6], in assay [7] and in assay [8] was inactive.

`CC(C)N1C(=O)c2ccccc2NS1(=O)=O`: the outcome in assay [1] was “inactive”; in [2], “inactive”; in [3], “inactive”; in assay [5] it was “inactive”; in the assay with CD40, CD40 (gene 958) it was “inactive”; in assay [6], “inactive”. Also, the outcome in assay [7] and in assay [8] was inactive. Besides, the AC50 in [4] is 535 nM (active).

With `Nc1cnn(-c2ccccc2)c(=O)c1Cl`, the outcome in assay [1] was “inactive”; in [2], “inactive”; in assay [3] it was “inactive”; in [4], “inactive”; in assay [5], “inactive”; with CD40, CD40 (gene 958) it was “inactive”. Further, the result in [6], in [7] and in assay [8] was inactive.

`CCCCC(O)(Cn1cncn1)c1ccc(Cl)cc1Cl` (stereo not drawn): the outcome in assay [1] was “inactive”; in assay [2] it was “inactive”; in assay [3] it was “inactive”; in assay [4], “inactive”; in assay [5] it was “inactive”; in the assay with CD40, CD40 (gene 958) it was “inactive”. Moreover, the outcome in assay [6], in [7] and in assay [8] was inactive.

As for `Nc1c(Cl)c(F)nc(OCC(=O)O)c1Cl`, the outcome is “inactive” in assay [1]; “inactive” in assay [2]; “inactive” in assay [3]; “inactive” in assay [4]; “inactive” in assay [5]; “inactive” in the assay with CD40, CD40 (gene 958). Further, the outcome in assay [6], in assay [7] and in assay [8] was inactive.

Take `COC(=O)c1c(C(F)F)nc(C(F)(F)F)c(C2=NCCS2)c1CC(C)C`: the outcome in [1], in [2], in assay [3], in assay [4], in assay [5] and in assay [6] was inactive. In assay [7], the result was inactive. In addition, the AC50 is 7.78 µM (active) in the assay with CD40, CD40 (gene 958) and 31.9 µM (active) in [8].

As for `C=CCOC(=O)C(C)(C)OC(=O)c1cc(-n2c(=O)cc(C(F)(F)F)n(C)c2=O)ccc1Cl`, the result in assay [1], in [3], in assay [5], in [6], in assay [7] and in assay [8] was inactive. Further, the AC50 in [2] is 27.9 µM (active); in assay [4], 1890 nM (active); with CD40, CD40 (gene 958) it was 6.73 µM (active).

For the molecule `CCN(CC)c1nc(C)cc(OP(=S)(OC)OC)n1`, the outcome in assay [1], in assay [2], in [3], in assay [4], in assay [5] and in assay [6] was inactive. For the same molecule, the result in [7] and in [8] was inactive. Moreover, in the assay with CD40, CD40 (gene 958), the AC50 is 19.5 µM (active).

As for `CC(C)NC(=O)N1CC(=O)N(c2cc(Cl)cc(Cl)c2)C1=O`, the outcome is “inactive” in [1]; “inactive” in [2]; “inactive” in assay [3]; “inactive” in assay [4]; “inactive” in assay [5]; “inactive” in the assay with CD40, CD40 (gene 958). Besides, the outcome in [6], in assay [7] and in assay [8] was inactive.

Consider `CCNC(=O)NC(=O)C(C#N)=NOC`, for which the outcome in assay [1] is “inactive”; in [2], “inactive”; in [3], “inactive”; in [5] it was “inactive”; with CD40, CD40 (gene 958), “inactive”; in [6], “inactive”. Besides, the outcome in [7] and in assay [8] was inactive.

With `COP(=O)(OC)O/C(C)=C/C(=O)N(C)C`, the outcome is “inactive” in assay [1]; “inactive” in [2]; “inactive” in assay [3]; “inactive” in [4]; “inactive” in [5]; “inactive” with CD40, CD40 (gene 958). The result in assay [6], in [7] and in assay [8] was inactive.

Consider `CCOP(=S)(OCC)Oc1nc(Cl)n(C(C)C)n1`, for which the outcome was “inactive” in assay [1]; “inactive” in assay [2]; “inactive” in assay [3]; “inactive” in [4]; “inactive” in [5]; “inactive” in the assay with CD40, CD40 (gene 958). The outcome in assay [6], in assay [7] and in assay [8] was inactive.

Consider `Cc1c(COC(=O)[C@@H]2[C@H](/C=C(\Cl)C(F)(F)F)C2(C)C)cccc1-c1ccccc1`, for which the outcome is “inactive” in [1]; “inactive” in assay [2]; “inactive” in assay [3]; “inactive” in assay [4]; “inactive” in assay [5]; “inactive” with CD40, CD40 (gene 958). Besides, the result in [6] and in assay [8] was inactive. Moreover, the AC50 in [7] was 5.39 µM (active).

One may read the AC50 as the midpoint of the concentration-response curve, whichever way the signal moves.

For the origin of these results see PubChem BioAssay (EPA / NIEHS).
